Test results: ChEMBL document CHEMBL4513216, “Probing the Open Global Health Chemical Diversity Library for Multistage-Active Starting Points for Next-Generation Antimalarials” (ACS Infect Dis, 2020)
Hit rate of the full screen: of about 69,000 compounds, about 8,600 (12%) showed an effect of 50% or more. The full list was thinned out, with strong results kept by preference.

These compounds were tested on Plasmodium berghei (assay: Screen against P. berghei liver stage (PbLuc), transformed with Luciferase, at 10uM). Details: tested at 10 uM.
Type: functional, HepG2

| SMILES | INHIBITION [%] |
| --- | --- |
| Cc1nc(CN2CC[C@H](OCC3CC3)[C@@H]2Cc2cccnc2)cs1 | -3.33 |
| CCCc1nnc(NCCn2nc(C)c(Cl)c2C)o1 | 13.7 |
| CC(NC(=O)NCCc1cnn(C)c1)c1ccc(Cl)s1 (stereo not given) | 68 |
| Cc1cc(CN2CCC(CNC(=O)CN3CCCCCC3)C2)[nH]n1 (stereo not given) | 10.7 |
| NC(=O)N1CCCN(C2CCCCc3ccccc32)CC1 (stereo not given) | 13.7 |
| CSCC[C@H](NC(=O)CCn1ccc2c(Br)cccc21)C(=O)O | -2.13 |
| CCCn1nccc1NC(=O)CN1CCOC(Cn2cc(C)cn2)C1 (stereo not given) | 21.9 |
| Cc1nc(C)n(CC2CCCCN2Cc2nnc(-c3ccco3)o2)n1 (stereo not given) | -9.07 |
| CCSCC(C)NCc1cn2ccccc2n1 (stereo not given) | -20 |
| O=C1COC2(CCN(S(=O)(=O)C3CC3)CC2)CN1c1ccsc1 | 3.25 |
| CC(=O)N1CCC(N2CC(Cc3nccc4ccn(C)c34)C2)CC1 | 28 |
| COc1cc(NC(=O)N(C)CCC2CC2)ncn1 | 4.82 |
| CN1CCC(CCNC(=O)N2CCN(Cc3ccon3)CC2)CC1 | 23.5 |
| COCC1CCCN(C(=O)c2ccccc2NCc2cccnc2)C1 (stereo not given) | 18.9 |
| Cc1cc(C)n(CC(C)Nc2nc(-c3ccncc3)nc3c2CNC3)n1 (stereo not given) | 49.2 |
| Cc1cc(C)nc(Nc2cccc(C3CCCN(S(C)(=O)=O)C3)n2)n1 (stereo not given) | 44.8 |
| O=C(Cn1ccc2ccccc21)NC[C@@H]1CCCN2CCCC[C@H]12 | 23.5 |
| CSCc1ccc(N2CCN(c3ccc(Cl)cn3)CC2)nc1 | 38.3 |
| CCN(CC)C(=O)c1ccn(COc2c(Cl)cccc2Cl)n1 | 20.9 |
| O=C(c1cccs1)N1CCC(n2nc(-c3ccco3)ccc2=O)CC1 | 50.6 |
| CC(C)CN(Cc1nc2c(cnn2C)c(=O)[nH]1)CC(C)C | -33.55 |
| CCC(C)N1CCC2(CC1)CN(c1cncnc1)C(=O)CO2 (stereo not given) | 3.25 |
| O=C(NCCN1CCCC1)Nc1cc(C(=O)N2CCOCC2)ccc1Cl | 67.5 |
| CN(C)C(=O)C1CN(Cc2cccs2)CCN(S(C)(=O)=O)C1 (stereo not given) | 32.8 |

| SMILES | INHIBITION [%] |
| --- | --- |
| COc1ccccc1N1CC(NC(=O)c2cc(C(C)C)nn2C)CC1=O (stereo not given) | 69.4 |
| CC(=O)N1CCN(C(=O)NC(C)C)CC2(CC(=O)N(C)C2)C1 (stereo not given) | -3.52 |
| Cc1cc2nccc(C3CCCN(C(=O)c4cnccn4)C3)n2n1 (stereo not given) | 33.2 |
| CCc1c(C)nc(N)nc1N1CCCC(c2nc(CCOC)no2)C1 (stereo not given) | 68.6 |
| O=C(NCc1cnc2n1CCN(CC1CCOCC1)C2)c1ccno1 | 50.3 |
| CC(CNC(=O)Nc1ccc(C#N)cc1)N1CCc2ccccc21 (stereo not given) | 40.1 |
| CC(=O)Nn1ccc2c(nnc3c(-c4ccc(F)cc4)cnn32)c1=O | 58.5 |
| Cc1ccc(N2CCCC(c3[nH]ncc3-c3ccccc3)C2)nn1 (stereo not given) | 56.2 |
| O=C(C1CCOCC1)N1C[C@@H]2CN(Cc3ccsc3)CCO[C@@H]2C1 | 22.9 |
| CC(C)Oc1ncccc1CNC(=O)Nc1ccccn1 | -17.6 |
| Cc1cnc(N2C[C@@H]3CN(C4CCOC4)CCC[C@]3(C(=O)O)C2)nc1 (stereo not given in full) | 24.9 |
| c1ccc(N2CCCC3(CCN(Cc4cccs4)C3)C2)nc1 (stereo not given) | 44.9 |
| CNC(=O)c1ccc(C2CN(Cc3ccc(F)cc3)CCO2)nc1 (stereo not given) | 2.55 |
| COc1cc(NCC(O)CN2CCCCCC2)ncn1 (stereo not given) | -25 |
| O=C(NCc1ccc2c(c1)OCO2)c1ccc(N2CCCCCC2)nc1 | -4.99 |
| COc1cccc(Cn2ncnc2CCSC)c1 | -32.9 |
| Cc1cc(C2CCCN2C(=O)NCc2cccnc2OC(C)C)on1 (stereo not given) | 29 |
| CC(C)c1nnc(NC(=O)NC2CCOc3ccccc32)s1 (stereo not given) | 32.2 |
| Cc1nc(-c2ccc(S(=O)(=O)N3CCSCC3)cc2)co1 | 49.4 |
| CCN1CCO[C@@H]2CN(C(=O)c3cocn3)C[C@@H]2C1 | 18.7 |
| CCS(=O)(=O)N(C)C1CCN(C(=O)c2ccc(C)c(C)c2)CC1 | 27.7 |
| c1csc(-c2noc(CCCN3CCCC3Cn3cncn3)n2)c1 (stereo not given) | -9.76 |
| OC(c1cccs1)C1CCN(c2ncccn2)CC1 (stereo not given) | 48 |
| CC1(C(=O)N2CCOCC2)CN(Cc2cccnc2)CCO1 (stereo not given) | 2.71 |

| SMILES | INHIBITION [%] |
| --- | --- |
| Cc1cc(C(=O)NCc2ccnc(OCC(F)(F)F)c2)no1 | -10.45 |
| CCCNC(=O)c1cc(Br)c2c(c1)OCCO2 | 31.2 |
| CS(=O)(=O)NCCC1CCCCN1C(=O)NCCc1ccccc1 (stereo not given) | 28.3 |
| COCC(=O)N1CCC(c2nc3ccc(N4CCOCC4)cn3n2)CC1 | 45.2 |
| COc1cc(C(=O)N2CCCS2(=O)=O)ccc1OC(C)C | 66.7 |
| CC(C)(CNC(=O)COc1cccc(F)c1)C(N)=O | 46.75 |
| Cc1ccc(-c2c(-c3ccccc3)ncn2CCCN2CCOCC2)o1 | 20.1 |
| CN(CC(C)(CO)CO)C(=O)Nc1cc(Cl)cc(Cl)c1 | 26.515 |
| c1coc(CN2CCc3nnc(COc4cncnc4)n3CC2)c1 | 10.6 |
| CCCc1nc(CN2CCCC2c2cnn(C)c2)cs1 (stereo not given) | -32 |
| CCc1cc(=O)n(CC(=O)N2CCC(C)CC2)c(-c2ccccc2)n1 | 57.3 |
| COC(=O)N1CCC(NC(=O)c2cc(S(N)(=O)=O)ccc2C)CC1 | 14.6 |
| Cc1ncsc1CN1Cc2cnn(C)c2C(COCC2CC2)C1 (stereo not given) | -0.813 |
| CCNc1cc2c(nn1)CCN(C(=O)c1cc3ccccc3o1)C2 | 17.4 |
| CS(=O)(=O)N1CCCC(Cc2cnc(Br)cn2)C1 (stereo not given) | 26.7 |
| Cc1noc(C)c1CN1C[C@@H](NS(=O)(=O)N(C)C)[C@H](C(C)C)C1 | 24.3 |
| CCC(=O)N1CCN(C)C(=O)C(Cc2ccccc2-c2cccs2)C1 (stereo not given) | 22 |
| CN(Cc1cccc2ncccc12)C(=O)CCC(F)(F)F | 19.7 |
| O=C(CCc1cc2n(n1)CCN(CCCn1cccc1)C2)N1CCCC1 | -1.54 |
| CC(C)Cc1noc(C2CCCCN2C(=O)CCc2cnn(C)c2)n1 (stereo not given) | 32.2 |
| Cc1ccc(N2CC[C@H]3O[C@@H](C(=O)N4CCCO4)CC[C@H]32)nn1 | 92.1 |
| CCc1ncc2c(n1)CN(Cc1ncc(C(C)(C)C)o1)CC2 | 20 |
